SMILES strings stand for the structures. The panel holds about 83,000 compounds, 20% with a hit somewhere; the sample as a whole holds those more often.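 Single-concentration screen, 48 h exposure, 96-well plates. Endpoint: percent growth. Below 10 = active.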 Values without a mark were called inactive. The source made the active and inactive calls.

For the test, the system named is T-47D breast. Kind of test: NCI-60 one-dose screen, 48 h (100 = growth as untreated, 0 = no growth, -100 = all killed). The settings on record: 10 µM unless noted.
Turning to `COc1c(B(O)O)cc(F)cc1-c1nc2c(F)cc3[nH]ncc3c2c2c1CCCC2`, the growth was 33.7%.

Take `CC1=C(C(=O)Nc2ccccc2)C(c2cccc(Cl)c2Cl)n2c(nc3ccccc32)N1` (stereo not drawn): the growth is 67.4%.

Turning to `COc1ccccc1NC(=O)c1ccc(NC(=O)CCl)s1`, the growth is 40.6%.

For the compound `O=C(CSc1nc2sc3c(c2c(=O)n1-c1ccc(Cl)cc1)CCCC3)NNC(=O)c1ccc(Br)cc1`, the growth was 58.5%.

With `O=C1CCC(N2C(=O)c3cccc(NCCOCCOCCOCCC(=O)NCCCC(=O)NC(c4ccc5c(c4)OCO5)c4cc(Cl)c5cccnc5c4O)c3C2=O)C(=O)C1` (stereo not drawn), the growth was 16%.

For the compound `NCCCCn1c(SCCc2c[nH]c3ccccc23)nnc1-c1ccc2ccccc2n1`, the growth was -63.4% (active).

On to `CCCSc1nnc(-c2sc3nc4ccccc4n3c2C)o1`, for which the growth is 102%.

As to `Cc1ccc2c(c1)/C(=C/C(=O)c1cc3ccccc3oc1=O)C(=O)N2`, the growth is 72.8%.

In the case of `Cn1cc(-c2cc(N)n3nc(-c4c[nH]c5ccccc45)cc3n2)c2cc(F)ccc21`, the growth is 15.8%.

In the case of `COc1ccccc1/C=C/c1cccc(NC(=S)NCCCCN(C)C)c1`, the growth was -58.7% (active).

Turning to `O=C1NC(=S)/C(=C/c2cn(-c3ccccc3)nc2-c2ccccc2)S1`, the growth was 0.334% (active).

For the compound `Cc1cc(C)c2[nH]c(=O)c(C(c3nnnn3Cc3ccc4c(c3)OCO4)N3CCN(C)CC3)cc2c1` (stereo not drawn), the growth is 112%.

`C[C@@H]1[C@H]2C[C@@H](C[C@H]1NCc1nc3ccccc3n1C1CCCCCC1)C2(C)C`: the growth is 48%.

Turning to `O=c1c(-c2nc(-c3ccccc3)c(-c3ccccc3)[nH]2)coc2ccc(F)cc12`, the growth was 22.1%.

For `CN1CCc2c(sc3ncnc(N/N=C/c4cccc(Cl)c4Cl)c23)C1`, the growth was -6.02% (active).

Regarding `COc1ccc(N=Nc2c(N)nn3c(N)c(C#N)c(-c4ccccc4)nc23)cc1`, the growth is 16.4%.

`COc1ccc(/C=C/C(=O)c2ccc(OC)c(S(N)(=O)=O)c2)c(C(F)(F)F)c1`: the growth was 29.3%.

On to `COc1ccc(C2=Nc3c(N)nc(N)nc3NC(c3ccc(Oc4nc(Nc5ccc(F)cc5)nc(N(C)C)n4)c(OC)c3)C2)cc1` (stereo not drawn), for which the growth was 70.3%.

Turning to `COc1ccc(NC(=O)NN2C(=O)c3ccccc3N(C)C2c2ccc(OC)cc2)cc1` (stereo not drawn), the growth was 97.1%.

As for `COc1nc(N)ncc1-c1ccc2ncnc(N3CCc4cc(F)c(Cl)cc43)c2c1`, the growth is -46.3% (active).

With `COc1ccc(NC(=O)Nc2nc3ccc([N+](=O)[O-])cc3s2)cc1`, the growth was 4.2% (active).

Consider `COc1ccc(NC(=O)N/N=C/c2c[nH]c3ccccc23)cc1`, for which the growth was 43.3%.

In the case of `CC1=C(C(=O)Nc2ccccc2)C(c2ccc3ccccc3c2)n2c(nc3ccccc32)N1` (stereo not drawn), the growth is 91.8%.

As to `O=C(N/N=C/c1c[nH]c2ccccc12)Nc1ccccc1Cl`, the growth is 44.9%.

In the case of `O=C(N=Nc1c(O)[nH]c2ccc(Br)cc12)c1ccc2nc(-c3ccc(Cl)cc3)[nH]c2c1`, the growth was -30.7% (active).

In the case of `COc1ccc2c(c1)C(Sc1ccc(Br)cc1)c1c(nc(N)c(C#N)c1N)O2` (stereo not drawn), the growth is 80.3%.

On to `C=CC(=O)N1CCN(c2ccc3nc4c(nc3c2C(F)(F)F)C(=O)c2ncccc2C4=O)CC1`, for which the growth was -4.37% (active).

For `COc1ccc(NC(=O)CSc2nnc(-c3ccc(-c4nc5ccc(Cl)cc5[nH]4)cc3)o2)cc1`, the growth is 75.9%.

As to `O=c1[nH]c2ccccc2cc1COc1ccc(Nc2nccc(-c3ccc(Cl)cc3)n2)cc1`, the growth is 92.2%.

As to `Cc1ccc(C(=O)Nc2ccc(-n3ccnc3)c(C(F)(F)F)c2)cc1C#Cc1cnc2cccnn12`, the growth is -13.3% (active).

On to `Cc1cccc(/C=C/c2ccc(NC(=S)NCCCCN(C)C)cc2)c1`, for which the growth was -67.8% (active).

Consider `N#Cc1cc(-c2ccc3ncnc(N4CCc5cc(F)c(Cl)cc54)c3c2)cnc1N`, for which the growth is 25.8%.

For `COc1ccc(-c2nnc3c(/C=C/c4ccc(Br)cc4)nc4ccccc4n23)cc1`, the growth is 64.2%.

Regarding `O=C(CSc1nnc(-c2ccc(-c3nc4ccccc4[nH]3)cc2)o1)Nc1ccccc1`, the growth is 109%.

For the compound `NC(=O)c1ccc(-c2ccc3ncnc(N4CCc5cc(F)c(Cl)cc54)c3c2)cn1`, the growth was 28%.

With `O=C(Nc1ccc(-c2ccc3c(c2)NC(=O)/C3=C\c2ccc[nH]2)cc1)Nc1ccc(Cl)c(C(F)(F)F)c1`, the growth is 16.5%.

As for `Nc1nn2c(-c3cc4cc(Br)ccc4oc3=O)ccnc2c1N=Nc1ccc(Br)cc1`, the growth was 29.2%.

For `FC(F)(F)c1cc2c(Cl)ncnc2n1CCN1CCCCC1`, the growth is 70.5%.

The record behind these values is PubChem BioAssay (NCI).
